Shown are actives, neighbours in structure and some others; about 19% of the full set was active somewhere.
HT1080NT lethal = kills 2HG-producing HT-1080-NT fibrosarcoma cells; HT-1080-NT fibrosarcoma viability, CellTiter-Glo ATP luminescence, 48 h; Potency, µM (highest dose often 46.1 µM), actives largely listed as cytotoxic; hit rate 1.6% among 360,000;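 also: NT is the 2HG producing partner of a matched IDH1 knockdown line; nearly all actives have a fitted effect of over 55% in size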
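A 48-hour cytotoxicity screen used HT-1080-NT cells plated 2 hours before compound delivery. ATP-based CellTiter-Glo luminescence measured viability, normalized to DMSO and no-cell controls.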
ELG1 repair inh = blocks ELG1-dependent DNA repair in HEK293T cells | HEK293T ELG1-luciferase reporter, luminescence, 16 h; DNA damage induced by 5-fluorouridine | Potency, µM (series often up to 46.1 µM), actives largely listed as inhibitors | hit rate 2.3% among 330,000 | AID 504467; also: nearly all actives have a fitted effect of over 55% in size
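DMSO vehicle served as the neutral condition. Each well held 2,000 cells given 5-fluorouridine plus compound; after 16 hr at 37 °C/5% CO2, ONE-Glo was added and luciferase measured 30 min later.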
TDP1 cell CPT = DT40-hTDP1 cell growth loss with CPT; Potency, µM (top dose mostly 46.2 µM), actives largely listed as inhibitors; AID 686979; hit rate 12% among 420,000; chicken DT40 Tdp1-/-;hTDP1 cells + 20 nM CPT, ATP luminescence, 48 h; also: nearly all actives have a fitted effect of over 55% in size
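Chicken DT40 Tdp1-/- cells stably complemented with human TDP1 were seeded at 400 cells/well in medium containing 20 nM camptothecin, exposed to pin-transferred compounds, and grown at 37 °C for at least 48 hr. Viability was read as ATP luminescence.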
IL1B secr inh = blocks inflammasome-driven IL-1 beta release; activity change, % at 57.5 µM; THP-1 LPS/ATP IL-1B secretion, AlphaLISA, 16 h; stronger effect = lower value; hit rate 4.7% among 360,000; in the data active = activity change below about -50%; inconclusive = mostly about -30% to -49%
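THP-1 cells pretreated 1 hr with compounds (up to 57.5 uM final), then stimulated with LPS (250 ng/mL final) plus ATP (1.25 mM final); secreted IL-1B measured by AlphaLISA after 16 hr, decreased signal indicating inhibition.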
DT40 TDP1 no CPT = qHTS for Inhibitors of human tyrosyl-DNA phosphodiesterase 1 (TDP1): qHTS in cells in absence of CPT. DT40 Tdp1-/- hTDP1 cells, no CPT, ATP luminescence, 48 h. Potency, µM (series often up to 46.2 µM), hits mostly inhibitors. hit rate 15% among 420,000; also: nearly all actives have a fitted effect of over 55% in size
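Readout: luminescence from CellTiter-Glo after 30 min in the dark at RT. Cells: DT40 Tdp1-/- with stable hTDP1, 400/well. Exposure: compounds alone, ≥48 hr, 37 °C.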
HT1080 IDH1KD tx = toxicity to HT-1080 IDH1 knockdown cells (counter line) | Potency, µM (series often up to 46.1 µM), most hits filed as cytotoxic | AID 686971 | hit rate 2% among 360,000 | HT-1080 IDH1 knockdown viability, ATP luminescence, 48 h
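CellTiter-Glo luminescence after 48 h compound exposure at 37 degrees C of IDH1-knockdown HT-1080 cells in 5% FBS RPMI. %Activity scaled between DMSO wells and cell-free media wells, with curves fitted and assigned curve classes.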
A number is an active result; 0 = inactive; ? = inconclusive; - = not tested or not shown; [ ] = another dose, or the depositor's remark. Unless noted, calls follow the shape of the dose curve; as a rule, active = well fitted curve in the direction sought with a large enough effect; inconclusive = small, poorly fitted or top-dose-only effect, or another doubt; inactive = no such curve, though single readings can be large; an effect the other way counts as inactive or inconclusive.

SMILES	HT1080NT lethal	ELG1 repair inh	TDP1 cell CPT	IL1B secr inh	DT40 TDP1 no CPT	HT1080 IDH1KD tx
COC(=O)C1=C(C)N(C2CCCCC2)C(=O)/C1=C\c1cccs1	0	0	?	0	?	0
O=C(NCCc1ccccc1)c1cnc(Cl)c(Cl)c1	0	?	0	-87.3	?	0
CSc1nc2ncc3c(n2n1)CC1c2ccccc2CCN1C3=O (centres undefined)	0	0	?	0	?	0
Cc1ccc(CN2CCN(Cc3cnn(-c4ccc(Cl)cc4)c3)CC2CCO)o1 (centres undefined)	0	?	?	-56.9	?	0
Cc1ccsc1CNC12CC3CC(CC(C3)C1)C2	0	0	0	0	0	0
COCCNC(=O)c1ccc2nc(Cc3ccccc3)oc2c1	-	-	0	-	0	-
C[C@H]1CN([C@@H](C)CO)C(=O)CCCn2nncc2CO[C@@H]1CN(C)S(=O)(=O)c1ccc(Oc2ccccc2)nc1	0	-	0	0	0	0
C=CCSc1nnc(NC(=O)CSc2nc3ccccc3o2)s1	0	0	23µM	0	?	0
COC(=O)c1ccc(N2C(=O)Cc3cc(OC)c(OC)cc3C2c2ccc(F)cc2)cc1 (centres undefined)	-	-	15µM	-	?	-
Cc1ccc2c(c1)cc(CN(Cc1cccs1)C(=O)c1ccco1)c1nnnn12	0	?	?	0	16µM	0
COc1ccc(OC)c(NC(=O)C2(C)CCN2C(=O)Cc2ccc(Cl)cc2Cl)c1 (centres undefined)	0	-	20.6µM	0	18.4µM	0
CCOC(=O)C1CCN(S(=O)(=O)c2cc(-c3cc(C)no3)ccc2OC)CC1	-	-	0	-	0	-
CO[C@H]1[C@H](NC(=O)c2ccco2)c2ccccc2C12CCN(Cc1ccc3cccc(F)c3n1)CC2	-	-	0[9.04 µM]	-	?	-
O=C(Nc1cccc2ncccc12)c1ccc(Br)c([N+](=O)[O-])c1	0	0	?	-108	?	0
CCC1COCCS(=O)(=O)N1Cc1ccc(Cl)cc1 (centres undefined)	0	0	?	0	?	0
CCn1c2ccccc2c2cc(NC(=O)c3cccc([N+](=O)[O-])c3)ccc21	?	0	21µM	0	21µM	?
CC1=C(O)C(=O)C(c2c(C)cc(C)c(Br)c2C)=C(O)C1=O	?	-	?	0	?	?
CC(C)CCn1c(CN2CCN(Cc3ccccc3)CC2)nc2c1c(=O)n(C)c(=O)n2C	0	?	?	0	16µM	0
CC1(CCC(=O)N2CCCC(N3CCN(c4ccc(F)cc4)CC3)C2)CC1 (centres undefined)	0	0	?	0	?	0
CCC(CO)Oc1cc(NCc2ccccc2F)c2ncn(C(C)C)c2c1 (centres undefined)	0	?	21µM	0	16µM	0
CN1C(=O)N(CC(=O)c2ccc3c(c2)OCO3)C(=O)C12CCCCC2	0	-	0	0	0	0
COc1ccccc1CNc1ccc2c(c1)CCC2	0	?	4.6µM	-60	10µM	0
CC(=O)O[C@]1(C(C)=O)CC[C@H]2[C@@H]3C=C(Cl)C4=CC(=O)[C@@H]5C[C@@H]5[C@]4(C)[C@H]3CC[C@@]21C	0	0	?	0	21µM	0
COc1ccc(OC)c(NC(=O)CN(C)S(=O)(=O)c2ccc(Cl)cc2)c1	0	0	0	0	0	0
Cc1cccc2cc(CN(Cc3ccc(F)cc3)C(=O)N(C)C)c3nnnn3c12	0	0	23µM	0	21µM	0
Cc1cccn2c(=O)c(/C=C(\C#N)c3nc4ccccc4n3C)c(Oc3ccc(Cl)cc3)nc12	-	-	?	-	8.2µM	-
Cc1nc2ccn(Cc3cccnc3)c(=O)c2cc1C(=O)NCc1ccccc1	-	-	0	-	0	-
COc1cc2c(c(NC(C)=O)c1)N(C(C)=O)CCC2	0	-	0	0	0	0
C=CC[C@H]1CC(Cc2ccccc2)=C[C@H](CC=C)N1	0	0	16.4µM	-75.1	18.4µM	0
